# Measured values: PubChem BioAssay (EPA / NIEHS)
# A structure can be active in one record and inactive in another. Calls of active or inactive are those of the source. How the source made its calls: active means hit-call score of the fitted dose curve at least 0.9, where 1 is the maximum; inactive means score below 0.9.
# Experiment: CCTE_Harrill_HTTr_Apoptosis_MCF7: CCTE's 6-hour Apoptosis Assessment for the High-Throughput Transcriptomics (HTTr) Platform, in MCF-7 cells cultured in DMEM + 10% fetal bovine serum, Harrill Lab (AID 2284011)
# From the text: This is a cell-based assay that evaluates apoptosis using high content imaging to evaluate activation of caspase-3/7 using the CellEvent Caspase 3/7 Green detection reagent in 384-well format.One of seven assay components measured from the CCTE_Harrill_HTTr_Apoptosis assay. This was part of a full screening experiment. This is a cell-based assay that evaluates apoptosis in MCF-7 cells cultured in DMEM + 10% fetal bovine serum. High content imaging is used to evaluate activation of caspase-3/7 using the CellEvent Caspase 3/7 Green detection reagent. Measurements are taken at 6 hours after chemical dosing in 384-well format.The assay component endpoint CCTE_Harrill_HTTr_Apoptosis_MCF7 was analyzed with bidirectional fitting relation to DMSO as the negative control and baseline of activity. Using a type of viability reporter, gain-of-signal activity can be used to evaluate activation of caspase-3/7 using the CellEvent Caspase 3/7 Green detection reagent to understand changes in apoptosis. To generalize the intended target to other relatable targets, this assay endpoint is annotated to cell cycle, where the subfamily is apoptosis.
# Chemicals were tested in MCF7 cells in an eight point dilution series with a six hour exposure duration.
Structure (SMILES),outcome,AC50
Cc1oncc1C(=O)Nc1ccc(C(F)(F)F)cc1,inactive,
O=C1c2cccc(O)c2C(=O)c2c(O)cc(CO)cc21,inactive,
O=c1[nH]c(=O)c2[nH]c(=O)[nH]c2[nH]1,inactive,
CC1(C)O[C@@H]2C[C@H]3[C@@H]4C[C@H](F)C5=CC(=O)C=C[C@]5(C)[C@@]4(F)[C@@H](O)C[C@]3(C)[C@]2(C(=O)CO)O1,inactive,
O=c1c2ccccc2oc2ccccc12,inactive,
CCCNC(=O)NS(=O)(=O)c1ccc(Cl)cc1,inactive,
CCCCCCC(O)CO (stereo not given),inactive,
O=C(Nc1ccccc1)c1ccccc1O,inactive,
CC/C=C\C/C=C\C/C=C\CCCCCCCC(=O)O,inactive,
Nc1ccc(N=Nc2ccccc2)c(N)n1,inactive,
C[C@]12C=CC(=O)C=C1CC[C@@H]1[C@@H]2[C@@H](O)C[C@@]2(C)[C@H]1CC[C@]2(O)C(=O)CO,inactive,
C[C@]12CCC(=O)C=C1CC[C@@H]1[C@@H]2C(=O)C[C@@]2(C)[C@H]1CC[C@]2(O)C(=O)CO,inactive,
CC(C)(Oc1ccc(C2CC2(Cl)Cl)cc1)C(=O)O (stereo not given),inactive,
Cc1cccc(N(C)C(=S)Oc2ccc3ccccc3c2)c1,inactive,
CCN(Cc1cccc(S(=O)(=O)O)c1)c1ccc(C(=C2C=CC(=[N+](CC)Cc3cccc(S(=O)(=O)[O-])c3)C=C2)c2ccccc2)cc1,inactive,
O=C1CCCCCCCCCCC(=O)OCCO1,inactive,
CN(C)c1ccc(C(=N)c2ccc(N(C)C)cc2)cc1,inactive,40.5 µM (active)
NC(=O)N=NC(N)=O,inactive,
O=c1cc(-c2ccccc2)oc2ccccc12,inactive,
CC(=O)Nc1nnc(S(N)(=O)=O)s1,inactive,

Structure (SMILES),outcome,AC50
Cn1c([N+](=O)[O-])cnc1COC(N)=O,inactive,
O=C(O)CCCC[C@@H]1SC[C@@H]2NC(=O)N[C@@H]21,inactive,
CCOC(=O)c1ccccc1C(=C1C=C(Br)C(=O)C(Br)=C1)c1cc(Br)c(O)c(Br)c1,inactive,
CC(=O)OCC(=O)[C@@]12N=C(C)O[C@@H]1C[C@H]1[C@@H]3CCC4=CC(=O)C=C[C@]4(C)[C@H]3[C@@H](O)C[C@@]12C,inactive,
COC(=O)C1=C(C)NC(C)=C(C(=O)OCC(C)C)C1c1ccccc1[N+](=O)[O-] (stereo not given),inactive,
CN(C)c1ccc(N=Nc2ccccc2C(=O)O)cc1,inactive,
NC(=O)OCC(COC(N)=O)c1ccccc1,inactive,
COc1ccc(C(Cl)=C(c2ccc(OC)cc2)c2ccc(OC)cc2)cc1,inactive,
O=Cc1ccc(CO)o1,inactive,
COc1ccc(-c2coc3cc(O)ccc3c2=O)cc1,inactive,
CC1(C)O[C@@H]2C[C@H]3[C@@H]4C[C@H](F)C5=CC(=O)CC[C@]5(C)[C@H]4[C@@H](O)C[C@]3(C)[C@]2(C(=O)CO)O1,inactive,
C1=Cc2ccccc2C1,inactive,
NC(=O)c1ccccc1O,inactive,
CC(=O)[C@@]1(O)CC[C@H]2[C@@H]3C[C@H](C)C4=CC(=O)C=C[C@]4(C)[C@@]3(F)[C@@H](O)C[C@@]21C,inactive,
O=C1CCCC1,inactive,
O=C(/C=C/C=C/c1ccc2c(c1)OCO2)N1CCCCC1,inactive,
CC(=O)[C@H]1[C@H](C#N)C[C@H]2[C@@H]3CC=C4C[C@@H](O)CC[C@]4(C)[C@H]3CC[C@@]21C,inactive,
CCCCC(CC)COC(=O)c1ccccc1O (stereo not given),inactive,
CC(=O)OC(C)C,inactive,
